From PubChem
ATXN2 expr inh: Primary qHTS for Inhibitors of ATXN expression; HEK-293 ATXN2-luciferase reporter, luminescence, 24 h; Potency, µM (highest dose often 57 µM), inactives show at the highest dose activity change, negative = inhibition, actives largely listed as inhibitors; 360,000 tested, 0.72% active; further: on the % scale 0 is the no-effect control and ±100 the full control effect; nearly all actives have a fitted effect of over 55% in size
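ATXN2-luciferase reporter cells (luciferase flanked by upstream and downstream ATXN2 gene portions) were treated 24 h at 37 °C with compounds at up to 57 uM. SteadyGlo luminescence gave expression; GF-AFC fluorescence gave viability.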
S2 tox: Viability Counterscreen for Primary qHTS for Inhibitors of ATXN expression; S2 cells (HEK-293 line with an ATXN2-luciferase reporter) viability, CellTiter-Fluor protease fluorescence, 24 h; 400,000 tested, 0.49% active; Potency, µM (top dose mostly 56.7 µM), most hits filed as cytotoxic; further: nearly all actives have a fitted effect of over 40% in size
TGFb inhibitor: qHTS for Inhibitors of TGF-b; Potency, µM (titrated, usually from 46.1 µM), for inactives: top-dose activity, negative = inhibition, actives largely listed as inhibitors; HepG2 CAGA-GFP TGF-b/SMAD3 reporter, GFP fluorescence, 18 h; TGF-beta stimulated, 500 pg/mL final; 410,000 tested, 1.2% active; further: on the % scale 0 is the no-effect control and ±100 the full control effect; nearly all actives have a fitted effect of over 65% in size
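Inhibition was scored as loss of TGF-beta-induced (500 pg/mL final, 18 hours, 37 degrees C) GFP in HEPG2 cells carrying a CAGA-GFP reporter, in DMEM with 1% FBS. Well GFP was summed per cell; Activity was normalised to unstimulated and stimulated DMSO wells, then concentration-response fitting.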
12-LOX inh: Primary qHTS assay for inhibitors of human arachidonate 12S-lipoxygenase (ALOX12): Round 2 | Polyunsaturated fatty acid lipoxygenase ALOX12 (Homo sapiens), P18054 | purified 12hLO, xylenol orange hydroperoxide absorbance | Potency, µM (titrated, usually from 108 µM), for inactives: top-dose activity change, negative = inhibition, most hits filed as inhibitors | 580,000 tested, 1.1% active | AID 1671190, 2021; further: on the % scale 0 is the no-effect control and ±100 the full control effect
Target sequence (P18054 whole entry, looked up): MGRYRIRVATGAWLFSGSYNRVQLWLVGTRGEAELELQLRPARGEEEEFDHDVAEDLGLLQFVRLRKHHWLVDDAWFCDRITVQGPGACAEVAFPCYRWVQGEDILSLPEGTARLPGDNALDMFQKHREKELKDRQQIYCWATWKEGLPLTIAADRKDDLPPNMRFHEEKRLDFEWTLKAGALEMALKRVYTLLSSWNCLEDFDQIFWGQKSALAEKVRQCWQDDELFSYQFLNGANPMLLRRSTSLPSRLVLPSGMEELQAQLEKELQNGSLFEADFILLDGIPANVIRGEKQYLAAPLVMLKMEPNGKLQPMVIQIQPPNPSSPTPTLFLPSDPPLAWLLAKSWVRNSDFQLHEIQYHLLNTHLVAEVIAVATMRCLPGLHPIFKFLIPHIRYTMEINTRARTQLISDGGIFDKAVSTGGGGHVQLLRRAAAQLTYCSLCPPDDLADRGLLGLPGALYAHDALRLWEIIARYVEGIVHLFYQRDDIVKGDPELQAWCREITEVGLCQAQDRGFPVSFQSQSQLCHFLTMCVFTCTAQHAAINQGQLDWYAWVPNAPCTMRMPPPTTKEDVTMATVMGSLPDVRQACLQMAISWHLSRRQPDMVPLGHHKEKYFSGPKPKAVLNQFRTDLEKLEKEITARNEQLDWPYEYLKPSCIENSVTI
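Hydroperoxide product was detected by ferrous iron/xylenol orange as the 573 to 405 nm absorbance ratio. Arachidonic acid at 40 uM (final) was turned over for 30 min at room temperature by 150 nM human 12hLO, pH 7.0 Hepes buffer, after 15 min compound preincubation.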
HepG2 viability: qHTS for Inhibitors of TGF-b: Cytotox Counterscreen. HepG2 CAGA-GFP viability, ATP luminescence, 18 h. Potency, µM (top dose mostly 46.1 µM), for the others: at the top dose activity change, negative = cytotoxicity, hits mostly cytotoxic. 410,000 tested, 0.76% active
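HepG2 CAGA-GFP cells (1000/well, DMEM with 1% FBS) received compound, then TGF-beta at 500 pg/mL final, and were incubated 18 hours at 37 degrees C. Viability was read by CellTiter-Glo luminescence. Media-only wells were set as complete cell-killing and DMSO as no toxicity.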
Active calls of the source: *; i = inactive; ? = inconclusive; . = not tested or not shown; ! = a repeat was not active; [ ] = dose if it differs, or a comment. Only some compounds are listed: those with a hit (about 2.7% of all), similar ones and a draw of the others. The call rests on the fitted dose curve; in most records, active means well fitted curve in the direction sought with a large enough effect; inconclusive means small, poorly fitted or top-dose-only effect, or another doubt; inactive means no such curve, though single readings can be large; an effect the other way counts as inactive or inconclusive. Potency means the concentration at half of the fitted maximal effect.

SMILES	ATXN2 expr inh	S2 tox	TGFb inhibitor	12-LOX inh	HepG2 viability
CC(C)(O)C(=O)NNC(=S)Nc1cccc(C(F)(F)F)c1	-12.2%	i	5.6%	-1.3%	-0.1%
O=C(Cc1ccc(N2CCC(NCCc3ccc(C(F)(F)F)cc3)CC2)cc1)NCc1ccccn1	.	.	.	29.2%	.
COc1ccccc1NC(=S)Nc1ccccn1	27.6%	i	?	39.8µM*	-43.1%
CCCCN1CC(c2nc3ccccc3n2CCCCOc2ccccc2C)CC1=O (configuration not stated)	-24.2%	?	?	-24.0%	17.8µM*
COC(=O)c1c(NC(=O)C(Cl)Cl)sc2c1C(C(=O)OC)CC2 (configuration not stated)	.	i	11.2µM*	61.1%	-72.3%
Cc1ccc(-c2nnc(Nc3ccc(Cl)c(Cl)c3)c3ccccc23)cc1S(=O)(=O)NCCO	?	?	11.2µM*	-28.8%	-28.8%
COc1ccccc1C(CCNCc1ccccc1)c1ccc(OC(C)C)cc1 (configuration not stated)	28.2µM*	?	?	?	12.6µM*
N#Cc1ccc(C(=O)Nc2ccc3c(c2)N(C2CCCC2)C(=O)c2ccccc2S3)cc1	-0.7%	i	5.62µM*	-9.6%	-7.6%
CC(=O)Nc1ccc(NC2=Nc3ccccc3N3C2=Nc2c(c(C)nn2-c2ccccc2)C3c2ccccc2)cc1 (configuration not stated)	7.94µM*	?	0.0%	13.2%	1.8%
Cc1cccc(Oc2ccc(S(=O)(=O)N3CCCCC3)cc2NCC(=O)Nc2cc(C)on2)c1	.	.	.	-21.2%	.
Cc1ccc(Nc2nc(COC(=O)c3ccc4c(c3)C(=O)N(C)C4=O)cs2)cc1	.	.	.	43.7%	.
O=C(Nc1cc(S(=O)(=O)N2CCOCC2)ccc1N1CCCC1)c1ccc(F)cc1	-25.2%	?	2.0%	39.8µM*	8.7%
CC(NC(=O)c1cc(-c2ccccc2)n[nH]1)c1ccc(S(C)(=O)=O)cc1 (configuration not stated)	.	.	.	35.9%	.
O=C(NC1CCCCC1)C1CN(C(=O)c2cccc(C(F)(F)F)c2)CC12CCOCC2 (configuration not stated)	.	.	.	-4.8%	.
COc1ccc(-c2cnc(N)nc2-c2ccc(OCc3ccccc3F)cc2O)cc1OC	.	.	.	-13.1%	.
O=[N+]([O-])c1ccccc1/C=C/C=N/Nc1ccc(Cl)nn1	.	.	.	27.3%	.
Cc1nn(-c2nc3c(c(=O)n(CC(N)=O)c(=O)n3C)n2CCc2ccccc2)c(C)c1C	.	.	.	-8.2%	.
CCOc1ccc(/C=C2\SC(=S)N(NS(=O)(=O)c3ccccc3)C2=O)cc1OC	.	i	-15.0%	?	-28.1%
COc1cc(/C=N/NC(=O)c2ccc(Cl)cc2)ccc1OCC(=O)N1CC(C)OC(C)C1 (configuration not stated)	-20.2%	i	1.5%	-3.8%	0.4%
CO/C([O-])=N/c1c[n+](-c2ccc(Cl)cc2)no1	6.7%	i	13.9%	25.1µM*	-10.3%
C=CC[C@@H](Cc1ccc(F)cc1)C(=O)OC[C@@H]1CCCN1C(=O)[C@H](CC=C)CC(=O)N(CCO)Cc1ccccc1	?	20µM*	?	69.1%	-27.2%
COc1ccccc1NC1=C(NC(C)=O)C(=O)c2ccccc2C1=O	-25.8%	i	14.1µM*	-17.5%	-108.6%
O=C1Nc2ccccc2C1Cc1ccccc1 (configuration not stated)	12.4%	i	-1.4%	260.7%	12.6%
CCN(C(=O)C(C)N(C)CC(=O)Nc1cccc(F)c1)C1CCCCC1 (configuration not stated)	.	.	.	-16.2%	.
Cc1ccc(C(C[N+](=O)[O-])Sc2ccc(N)cc2)cc1 (configuration not stated)	?	?	11.2µM*	-24.4%	12.6µM*
SMILES	ATXN2 expr inh	S2 tox	TGFb inhibitor	12-LOX inh	HepG2 viability
Nc1nc(=S)c2[nH]cnc2[nH]1	3.98µM*!	?	?	?	1.41µM*
Nc1c(N2CCOCC2)cc(Cl)c2nonc12	14.1%	i	0.4%	0.0%	9.0%
S=C(NCCC(c1ccccc1)c1ccccc1)Nc1ccc(Cl)cc1	?	?	20µM*	?	-49.6%
CSc1cccc(NC(=S)NCCSc2ccc(Cl)cc2)c1	.	.	.	35.5µM*	.
O=C(c1cc(=O)[nH]c2ccccc12)N1CCN(Cc2ccccc2)CC1	.	.	.	-9.8%	.
COc1ccc(NC(=S)NC(=O)/C=C/c2ccco2)c(OC)c1	1.8%	i	-11.3%	35.5µM*	-23.5%
Cc1ccc(Cc2c(C)[nH]c(=S)[nH]c2=O)cc1	-7.6%	i	-0.8%	0.0%	-17.4%
COCc1cc(=O)n2[nH]cc(-c3ccccc3)c2n1	11.2%	i	-11.6%	38.9%	-9.1%
Nc1c(Cl)cc(C2=NCCn3c2c2ccc([N+](=O)[O-])cc2[n+]3[O-])cc1Cl	?	?	11.2µM*	?	-34.5%
CCCCNc1c(-c2ccc(OC)c(SC3CCCCC3)c2)nc2cnccn12	?	.	?	.	11.2µM*
O=C(O)c1cc(O)c2c(c1)[C@@H]([C@H]1c3cc(C(=O)O)cc(O)c3C(=O)c3c(O[C@@H]4O[C@H](CO)[C@@H](O)[C@H](O)[C@H]4O)cccc31)c1cccc(OC3O[C@H](CO)[C@@H](O)[C@H](O)[C@H]3O)c1C2=O (some centres not stated)	0.0%	?	11.2µM*	50.1µM*	-39.5%
CCn1cc(C(=O)N2CCCC2)c(=O)c2cc(S(=O)(=O)N3CCC(C)CC3)ccc21	7.0%	i	4.9%	-23.5%	13.6%
CCCCc1ccc(NC(=S)Nc2ccc(Cl)c(S(=O)(=O)N(C)C)c2)cc1	?	i	-32.1%	44.7µM*	-30.1%
CCCCNC(=O)CC(c1cccc(OC)c1)c1c[nH]c2ccccc12 (configuration not stated)	.	.	.	-0.8%	.
COc1ccc(CN2CCN(C/C=C/c3ccccc3)CC2)c(OC)c1OC	.	.	.	0.562µM*	.
CS/C(N)=N/N=C/c1cc(C)ccc1O	8.6%	i	?	-9.7%	-44.5%
CCN(CC)S(=O)(=O)c1ccc2c(c1)N(CC(=O)N1CCN(c3cc(Cl)ccc3C)CC1)C(=O)CO2	-1.2%	i	-12.5%	1.7%	-31.6%
O=C1C(=O)c2ccccc2C([O-])=C1[n+]1ccccc1	-13.4%	i	1.8%	-12.0%	-2.5%
CCN(CC)C(=O)N1CCCCCCNC(=O)[C@@H]2C[C@@H](c3nc(-c4cccnc4)no3)C[C@@H]21	.	.	.	60.0%	.
Cc1c(Cl)cccc1NC(=S)NCCc1ccc(Cl)cc1	?	?	?	25.1µM*	-16.6%
